Bioassay records from PubChem.
L3MBTL1 inh = L3MBTL1 (human) inhibition. Potency, µM (titrated, usually from 57.1 µM), for the others: at the top dose activity, negative = inhibition, most hits filed as inhibitors. 230,000 tested, 0.66% active. AlphaScreen L3MBTL1–H3K9me1 peptide binding; note: % is set by controls: 0 for no effect and ±100 for the full control effect; nearly all actives have a fitted effect of over 60% in size
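L3MBTL1 (50 nM) pre-complexed 30 min with biotinylated H3(1-15)K9me1 peptide (75 nM), then compounds added for 30 min at room temperature; AlphaScreen streptavidin donor/nickel chelate acceptor beads (10 ug/mL final) read after 30 min dark incubation.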
BAZ2B block = inhibitors of human BAZ2B bromodomain | Q9UIF8 | AlphaScreen BAZ2B-H3K14Ac peptide displacement | Potency, µM (titrated, usually from 114 µM), for the others: top-dose activity change, negative = inhibition, actives largely listed as inhibitors | 360,000 tested, 4.4% active; note: % is set by controls: 0 for no effect and ±100 for the full control effect; nearly all actives have a fitted effect of over 60% in size
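Compounds, titrated to a top concentration of 110 uM, were incubated 30 min at room temperature with preformed BAZ2B/acetyl-K14 H3 peptide complex (50 nM each). Proximity signal was measured by AlphaScreen after 20 min with beads.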
G9a inh = inhibitors of human histone lysine methyltransferase G9a; Potency, µM (series often up to 102 µM), without a hit: at the top dose activity, negative = inhibition, hits mostly inhibitors; G9a H3K9 monomethylation, AlphaScreen, 2 h; Q96KQ7; 350,000 tested, 8.8% active; note: % is set by controls: 0 for no effect and ±100 for the full control effect; nearly all actives have a fitted effect of over 75% in size
Target sequence (Q96KQ7 913-1193 limits assumed): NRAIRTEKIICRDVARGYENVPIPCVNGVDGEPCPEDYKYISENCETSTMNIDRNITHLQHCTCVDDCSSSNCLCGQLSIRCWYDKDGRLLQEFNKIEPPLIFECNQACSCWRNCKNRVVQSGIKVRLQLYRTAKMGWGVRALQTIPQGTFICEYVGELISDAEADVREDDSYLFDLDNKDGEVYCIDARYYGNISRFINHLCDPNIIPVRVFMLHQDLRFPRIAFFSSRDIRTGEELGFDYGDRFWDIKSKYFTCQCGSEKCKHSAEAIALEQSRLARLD
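G9a (20 nM) was preincubated 15 min with compound, then reacted 2 h at room temperature with 500 nM biotin-H3K9 peptide and 20 µM SAM. Monomethyl-H3K9 detected by AlphaScreen using anti-H3K9me1 antibody.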
JMJD2A Tudor inh = JMJD2A Tudor domain (human) inhibition | 390,000 tested, 4.4% active | Potency, µM (series often up to 114 µM), for inactives: at the highest dose activity change, negative = inhibition, actives largely listed as inhibitors | AlphaScreen JMJD2A-Tudor / H3K4me3 peptide binding | O75164; note: % is set by controls: 0 for no effect and ±100 for the full control effect; nearly all actives have a fitted effect of over 50% in size
HP1b binding inh = HP1-beta chromodomain-methylated histone interaction inhibition; P83916; AlphaScreen HP1-beta / biotin-H3K9me3 peptide binding; Potency, µM (titrated, usually from 114 µM), for the others: at the highest dose activity change, negative = inhibition, most hits filed as inhibitors; 390,000 tested, 0.56% active; note: nearly all actives have a fitted effect of over 70% in size
Target sequence (P83916 whole entry, looked up): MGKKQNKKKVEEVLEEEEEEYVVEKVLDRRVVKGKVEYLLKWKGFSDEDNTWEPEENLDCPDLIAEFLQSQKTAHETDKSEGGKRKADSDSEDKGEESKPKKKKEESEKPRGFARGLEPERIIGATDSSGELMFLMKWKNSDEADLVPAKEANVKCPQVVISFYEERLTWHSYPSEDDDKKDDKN
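AlphaScreen: HP1-beta (50 nM) preformed 30 min with biotin-H3(1-18)K9me3 peptide (50 nM) in PBS pH 7.4, 0.01% Tween-20. Compound added for 30 min at RT, then streptavidin donor/nickel chelate acceptor beads (10 ug/mL) for 30 min.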
* hit, by the source's call; u = inconclusive; x = no result shown; ! = not active in a repeat; [ ] = another dose, or the depositor's remark. Rows were chosen to be rich in hits. Some 11% of all compounds tested hit in one or more screens of this group. Calls come from the whole dose curve; as a rule, active = well fitted inhibition curve with a large enough effect; inconclusive = small, poorly fitted or top-dose-only effect; inactive = no such curve, though single readings can be large or run the other way. Potency is the fitted concentration of half-maximal effect.

SMILES | L3MBTL1 inh | BAZ2B block | G9a inh | JMJD2A Tudor inh | HP1b binding inh
COc1ccc(NC(=O)CCc2nnc3ccc(NCc4ccco4)nn23)cc1 | x | -30.1% | 17.7% | -28.2% | 20.9%
Clc1nc(NCc2ccco2)c2[nH]cnc2n1 | x | x | x | -1.5%[57.1 µM] | 5.1%[57 µM]
CCOc1cc(/C=C2\C(=O)N(Cc3ccc(C)cc3)C(C)=C2C(=O)OC)ccc1O | -15.1% | u | 8.91µM* | 25.1µM* | -95.9%
CC(=O)c1ccc(NC(=O)C2C3C=CC(O3)C2C(=O)O)cc1 (stereo unspecified) | x | 2.3% | u | u | 4.1%
O=C1C(Cl)=C(Nc2cccc(O)c2)C(=O)N1Cc1ccccc1 | -5.9% | u | 35.5µM* | 44.7µM* | u
N#C/C(=N\Nc1ccc(Cl)c(Cl)c1)C(=O)C1CC1 | x | 44.7µM* | x | 50.1µM* | u
CC(C)OC(=O)c1cc2c(ccn2C)n1CC(=O)N(Cc1ccccc1)c1ccc(F)cc1 | -16.3% | 39.8µM* | 28.2µM* | 17.8µM* | u
CC(C)Sc1nnc(NC(=O)c2ccco2)s1 | x | -24.4% | 25.1µM* | -6.8% | 52.4%
CCCOc1cccc(C(=O)N(Cc2ccc(C)o2)C2CCS(=O)(=O)C2)c1 (stereo unspecified) | x | -15.8% | -12.2%[59 µM] | -31.2% | 4.6%
CC(=O)C1=C(O)C(=O)N(c2ccc(S(=O)(=O)Nc3nccs3)cc2)C1c1ccc([N+](=O)[O-])cc1 (stereo unspecified) | x | u | 79.4µM* | -28.5% | -9.8%
O=S(=O)(c1cccc(C(F)(F)F)c1)N1CCC(c2cc(-c3cccc4ccccc34)n[nH]2)CC1 | -4.0% | u | -11.0%[12.7 µM] | 39.8µM* | -0.9%
O=C(CSC1=Nc2ccccc2N=C(c2ccc(F)cc2)C1)Nc1cccc(C(F)(F)F)c1 | x | -14.6% | 3.4%[59 µM] | -23.3% | 6.8%[57 µM]
COc1cccc(/C=C2\N=C(C3CCCCC3)OC2=O)c1OC | x | 126.6% | 29.4% | 87.7% | 216.9%
Cc1[nH]c2ccc(F)cc2c1CCN(Cc1ccncc1)C(=S)Nc1ccccc1 | x | x | u | u | -8.3%
Cc1ccc2c(c1)C(=O)C(=O)N2CCOc1ccccc1 | -25.1% | u | 44.7µM* | u | u
O=C(NCc1ccccc1Cl)c1ccc(Br)o1 | 10.2% | -9.5% | 8.8% | 6.3% | 38.1%
CC(=O)C(C(C)=O)C(NC(=O)c1cccnc1)(C(F)(F)F)C(F)(F)F | -5.6% | -24.4% | -15.6%[59 µM] | 3.55µM* | 20.0%
O=C(c1ccc2c(c1)OCCO2)N1CCN(c2nc(-c3cccs3)nc3ccccc23)CC1 | x | x | x | -20.4% | 19.5%
O=C(NCc1ccco1)/C(=C/c1cccc(C(F)(F)F)c1)c1nc2ccccc2[nH]1 | -2.2% | -29.2% | 19.3%[59 µM] | -24.6% | 13.4%
CC1CCC2(CC1)NC(=O)N(CC(=O)c1cn(CCC#N)c3ccccc13)C2=O (stereo unspecified) | -5.1% | 16.4% | 24.7% | -7.1% | 37.4%
CCN1C(=NCC(C)C)N[C@@H](c2cccc(C(F)(F)F)c2)C(C(=O)OC)=C1C | 21.2% | u | 6.7%[12.7 µM] | 17.8µM* | 31.3%
O=P(c1ccccc1)(c1ccccc1)c1nc(-c2ccccc2)oc1N1CCOCC1 | -10.7% | u | -0.1%[59 µM] | -20.2% | -3.0%
COc1ccc(OC)c(NC2=C(Cl)C(=O)N(Cc3ccccc3)C2=O)c1 | u | 22.4µM* | -114.8%[59 µM] | 14.1µM* | u
Cc1nn(Cc2ccc(Cl)cc2)c(C)c1NC(=O)c1cc(-c2ccco2)on1 | -1.9% | -7.5% | u | -24.3% | 22.6%
CC(C)(C)c1ccc(C(=O)NCCc2csc3nc(-c4ccccc4F)nn23)cc1 | x | -12.9% | -0.4%[59 µM] | -26.5% | 12.2%[57 µM]
SMILES | L3MBTL1 inh | BAZ2B block | G9a inh | JMJD2A Tudor inh | HP1b binding inh
CC(C)OC(=O)c1ccc(NCc2cc(O)ccc2O)cc1 | x | x | x | 3.98µM* | 39.8µM*
Cc1cccc(CSc2nnc(-c3ccccn3)n2N)c1 | -24.9% | 35.5µM* | 14.1µM* | 50.1µM* | 25.2%
CC1CN(c2ccc(Cl)cc2)c2nc3c(c(=O)n(CC(=O)O)c(=O)n3C)n2C1 (stereo unspecified) | x | -19.1% | 3.1%[59 µM] | -5.6% | 23.8%
Oc1ccc(-c2n[nH]c(=S)n2Cc2ccccc2)cc1 | -0.8% | 1.4% | 1.12µM* | 31.6µM* | -8.4%
Cc1ccccc1CNC(=O)Cc1ccc(NC(=O)N2CCCCc3ccccc32)cc1 | x | -12.5% | 9.1%[59 µM] | -23.3% | u
Cc1cccc(N=Cc2cc3c(cc2[N+](=O)[O-])OCO3)c1 | -1.1% | u | -4.7%[0.501 µM] | -25.7% | u
N#Cc1c(NC(=O)c2ccc([N+](=O)[O-])o2)sc2c1CCC2 | x | 39.8µM* | 31.6µM* | u | u
CCCN1C(=O)C(=O)c2cc(C)ccc21 | -2.6% | x | x | -8.6% | 29.9%
Cc1cc(=O)[nH]c(N/N=C/C(C)c2ccccc2)n1 (stereo unspecified) | -0.7% | -27.2% | 15.8µM* | 1.12µM* | -3.8%
Clc1ccccc1CSc1nnc(-c2ccccn2)n1Cc1ccco1 | -0.6% | 56.2µM* | u | 56.2µM* | -0.5%
COc1ccc(N2C(=O)C(Cl)=C(Oc3cccc(OC)c3)C2=O)cc1 | -9.0% | 44.7µM* | 6.31µM* | u | u
Cc1nn2c3c(cnc2c1-c1ccc(F)cc1)C(=O)CC(c1ccccc1)C3 (stereo unspecified) | x | -10.6% | 20.7%[59 µM] | 5.2% | 46.2%
COc1cc(C(=O)Nc2ccc(Nc3ccccc3)cc2)cc(OC)c1OC | -19.2% | u | 50.1µM* | u | -21.1%
Cc1cnc(CNC(=O)CC2C(=O)NCCN2Cc2ccccc2C(F)(F)F)cn1 (stereo unspecified) | x | -22.9% | 31.6µM* | -4.8% | 61.5%
O=C1CCCN2N=C(SCC(=O)Nc3ccc([N+](=O)[O-])cc3)SC2=N1 | x | -6.3% | 11.9% | 56.2µM* | 1.1%
O=c1oc2ccccc2nc1/C=C(O)/C=C/c1ccc(F)cc1 | u | 50.1µM* | 44.7µM* | u | 21.3%
CCCCNC(=O)c1sc2ncccc2c1-n1cccc1 | x | -13.8% | -28.5%[59 µM] | -4.2% | 17.1%[57 µM]
Cc1ccc2nc(-c3cccc(SC4CCCCC4)c3)c(NC3CCCCC3)n2c1 | -3.0% | x | x | -29.3% | 11.8%
O=C(O)CCSc1ccccn1 | -0.8% | 0.9% | 14.1µM* | -16.0% | 16.7%
CC(=O)Nc1ccc(NC(=O)C/C(C)=N/NC(=O)C(=O)N2CCCC2)cc1 | 1.4% | -32.1% | 35.5µM* | -20.0% | 39.9%
O=C(Oc1c(Cl)cc(Cl)c2cccnc12)c1cccs1 | 16.0% | 24.3% | 12.6%[59 µM] | 37.9% | 124.6%
CC(=O)O[C@H]1[C@H](O)[C@H](Oc2c(O)c(C)c3c4c2[C@@H](C)CC[C@@H]4[C@@H](C)C[C@H]3C=C(C)C)O[C@@H](C)[C@H]1O | -9.0% | x | x | 31.6µM* | -21.3%
CCN(CCCNC(=O)CN1N=C(c2ccc(C)cc2)CCC1=O)c1ccccc1 | x | 14.1µM* | 10µM* | 56.2µM* | u
CC(C)Oc1ccc(CNC(=O)c2ccc3nc(Cc4ccccc4)oc3c2)cc1 | x | 0.2% | -3.0%[59 µM] | -7.7% | 22.0%[57 µM]
CC(=O)c1ccc(NC(=O)c2cnc(N3CCCC3)nc2C)cc1 | x | -3.3% | 29.0%[59 µM] | -0.7% | 43.1%
CN(CCOc1ccc(Cl)cc1)C(=O)CNS(=O)(=O)c1ccc(N(C)C)c([N+](=O)[O-])c1 | -7.6% | u | 39.8µM* | u | -12.8%
